Structures can show the parent of a compound that is named as a salt.
Tested on: Drosophila S2 cl14 SmoIP sensor cells
Experiment: normalized SmoIP GFP fluorescence (untreated unstimulated = 0%, untreated Hh-stimulated = 100%); higher = more Smo activation sensor fluorescence
Conditions: compound concentration: 2 uM, 24 h
[1] = stimulation: Hh conditioned medium (+Hh)
[2] = stimulation: mock conditioned medium (-Hh)
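Note: flow cytometry read-out as median GFP intensity of gated cells, compounds added 30 min before Hh-conditioned or mock medium, mock-treated cells serving as unstimulated baseline.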

Row | SMILES | normalized SmoIP GFP fluorescence [1] | normalized SmoIP GFP fluorescence [2]
1 | CCn1cc(-c2ccnc3[nH]c(-c4cccc(CN(C)C)c4)cc23)c(-c2ccc(NC(=O)N(C)C)cc2)n1 | 173% | -0.747%
2 | C[C@H](NC(=O)[C@@H](O)c1cc(F)cc(F)c1)C(=O)N[C@@H]1C(=O)N(C)c2ccccc2-c2ccccc21 | 145% | 9.98%
3 | CCN(CC)CCNC(=O)c1c(C)[nH]c(/C=C2\C(=O)Nc3ccc(F)cc32)c1C [Sunitinib-Malate-(Sutent)] | 182% | 90.8%
4 | COc1ccnc2[nH]cc(C(=O)C(=O)N3CCN(C(=O)c4ccccc4)C[C@H]3C)c12 | 142% | 15.4%
5 | COc1cc2nccc(Oc3ccc(NC(=O)Nc4cc(C)on4)c(Cl)c3)c2cc1OC | 111% | 1.89%
6 | CC(=O)O[C@H]1CC[C@@]2(C)C(=CCC3C2CC[C@]2(C)C(c4cccnc4)=CCC32)C1 (stereo partly specified) [Abiraterone-Acetate-CB7630] | 106% | -12.7%
7 | O[C@H](CNC[C@@H](O)[C@H]1CCc2cc(F)ccc2O1)[C@@H]1CCc2cc(F)ccc2O1 [Nebivolol(Bystolic)] | 109% | 19.8%
8 | CC(C)C[C@@H](C=O)NC(=O)[C@H](CC(C)C)NC(=O)[C@H](CC(C)C)NC(=O)OCc1ccccc1 | 112% | 11.3%
9 | CCOC(=O)c1ncn2c1CN(C)C(=O)c1cc(F)ccc1-2 [Flumazenil] | 110% | 1.57%
10 | CC1=C(/C=C/C(C)=C/C=C/C(C)=C\C(=O)O)C(C)(C)CCC1 [Isotretinoin] | 106% | -7.27%
11 | Cn1cc(C2=C(c3ccc(Cl)cc3Cl)C(=O)NC2=O)c2ccccc21 | 115% | 16.5%
12 | Oc1ccc([C@H]2COc3cc(O)ccc3C2)cc1 [equol] | 107% | -3.9%
13 | O=C(O)CCc1ccc(NCc2cccc(Oc3ccccc3)c2)cc1 | 105% | -2.19%
14 | COc1cc2ncnc(Nc3ccc(F)c(Cl)c3)c2cc1OCCCN1CCOCC1 [Gefitinib] | 116% | -4.53%
15 | C[C@@H]1C[C@H]2[C@@H]3CCC4=CC(=O)C=C[C@]4(C)[C@@]3(F)[C@@H](O)C[C@]2(C)[C@@]1(O)C(=O)CO [Dexamethasone] | 86.8% | 5.66%
16 | Cc1cc(C#N)cc(C)c1Oc1nc(Nc2ccc(C#N)cc2)nc(N)c1Br [etravirine-tmc125] | 93.3% | -0.264%
17 | CC(C)OC(=O)C1=CN(C(=O)c2ccc(F)c(F)c2)CC(C)(C)c2c1[nH]c1ccccc21 | 117% | 12.5%
18 | CC[C@H]1OC(=O)[C@H](C)[C@@H](O[C@H]2C[C@@](C)(OC)[C@@H](O)[C@H](C)O2)[C@H](C)[C@@H](O[C@@H]2O[C@H](C)C[C@H](N(C)C)[C@H]2O)[C@](C)(OC)C[C@@H](C)C(=O)[C@H](C)[C@@H](O)[C@]1(C)O [clarithromycin] | 147% | -6.97%
19 | CCOc1nc2cccc(C(=O)O)c2n1Cc1ccc(-c2ccccc2-c2noc(=O)[nH]2)cc1 [azilsartan-tak-536] | 104% | -4.7%
20 | CNC(CC(=O)O)C(=O)O (stereo not drawn) [nmda-n-methyl-d-aspartic-acid] | 101% | -3.16%
21 | Cc1c(Cl)cccc1Nc1ccccc1C(=O)O [tolfenamic-acid] | 88.3% | -15.3%
22 | Cn1c(Nc2ccc(C(F)(F)F)cc2)nc2cc(Oc3ccnc(-c4ncc(C(F)(F)F)[nH]4)c3)ccc21 | 183% | 2.32%
23 | Cc1ccccc1C(=O)Nc1ccc(C(=O)N2CCCC(O)c3cc(Cl)ccc32)c(C)c1 (stereo unspecified) | 111% | -6.61%

Row | SMILES | normalized SmoIP GFP fluorescence [1] | normalized SmoIP GFP fluorescence [2]
24 | CN1CCN(C2CCN(C(=O)Nc3cc(Oc4ccc(NC(=O)C5(C(=O)Nc6ccc(F)cc6)CC5)c(F)c4)ccn3)CC2)CC1 [golvatinib-e7050] | 125% | 12.5%
25 | CN(Cc1cnc2nc(N)nc(N)c2n1)c1ccc(C(=O)N[C@@H](CCC(=O)O)C(=O)O)cc1 [Abitrexate] | 200% | 13.3%
26 | COc1ccccc1Oc1c(NS(=O)(=O)c2ccc(C(C)(C)C)cc2)nc(-c2ncccn2)nc1OCCO [bosentan-hydrate] | 109% | -1.63%
27 | CCCCc1oc2ccccc2c1C(=O)c1cc(I)c(OCCN(CC)CC)c(I)c1 [amiodarone-hcl] | 112% | 1.69%
28 | COC(=O)[C@]12CCC(C)(C)C[C@H]1[C@H]1C(=O)C=C3[C@@]4(C)C=C(C#N)C(=O)C(C)(C)[C@@H]4CC[C@@]3(C)[C@]1(C)CC2 [bardoxolone-methyl] | 102% | 0.986%
29 | CN(C)CCCCC(=O)Nc1ccc(NC(=S)NC(=O)c2ccc(C(C)(C)C)cc2)cc1 [tenovin-6] | 112% | 3.49%
30 | CC1(C)CCC2=C(O1)c1ccccc1C(=O)C2=O [beta-lapachone] | 113% | -0.264%
31 | CC[C@@]1(O)C(=O)OCc2c1cc1n(c2=O)Cc2cc3c(CN(C)C)c(O)ccc3nc2-1 [Topotecan-Hydrochloride] | 110% | 15.7%
32 | CCn1c2ccccc2c2cc(Nc3ccnc(NCCCN4CCOCC4)n3)ccc21 [ehop-016] | 100% | -3.62%
33 | COc1ccc(-c2ccc3c(N4CCOCC4)nc(N4C[C@@H](C)O[C@@H](C)C4)nc3n2)cc1CO | 62.1% | -12.5%
34 | N[C@H]1C[C@@H]1c1ccc(-c2cccc(O)c2)cc1 | 102% | -4.81%
35 | CC(C)C[C@H](NC(=O)CNC(=O)c1cc(Cl)ccc1Cl)B(O)O | 82.1% | 26%
36 | O=C(O)CCCCC(CCSCc1ccccc1)SCc1ccccc1 (stereo unspecified) | 112% | -1.63%
37 | CCO[C@@H]1OC(=O)C[C@@H]1NC(=O)[C@@H]1CCCN1C(=O)[C@@H](NC(=O)c1ccc(N)c(Cl)c1)C(C)(C)C | 135% | -7.78%
38 | CN(C)CC[C@H](CSc1ccccc1)Nc1ccc(S(=O)(=O)NC(=O)c2ccc(N3CCN(Cc4ccccc4-c4ccc(Cl)cc4)CC3)cc2)cc1[N+](=O)[O-] | 109% | 2.97%
39 | COc1cc(F)c(C(C)C)cc1-c1ccc(C(F)(F)F)cc1CN1C(=O)O[C@H](c2cc(C(F)(F)F)cc(C(F)(F)F)c2)[C@@H]1C [anacetrapib-mk-0859] | 146% | -8.59%
40 | CC1(C)CCC(c2ccc(Cl)cc2)=C(CN2CCN(c3ccc(C(=O)NS(=O)(=O)c4ccc(N[C@H](CCN5CCOCC5)CSc5ccccc5)c(S(=O)(=O)C(F)(F)F)c4)cc3)CC2)C1 | 108% | 20.1%
41 | COCCOC(=O)C1=C(C)NC(C)=C(C(=O)OC/C=C/c2ccccc2)C1c1cccc([N+](=O)[O-])c1 (stereo unspecified) [Cilnidipine] | 112% | 2.97%
42 | CC(C)N(CCC(=O)c1ccc2ccccc2c1)Cc1ccccc1 | 119% | -19%
43 | CN1CCC[C@@H]1CCO[C@](C)(c1ccccc1)c1ccc(Cl)cc1 [Clemastine-Fumarate] | 104% | 10.7%
44 | O=C(/C=C\n1cnc(-c2cc(C(F)(F)F)cc(C(F)(F)F)c2)n1)N1CC(F)(F)C1 | 118% | -0.264%
45 | NC(=O)[C@@H](CCC(F)(F)F)N(Cc1ccc(-c2ncon2)cc1F)S(=O)(=O)c1ccc(Cl)cc1 | 116% | 0.489%
46 | Cc1ccc(-c2cc(C(F)(F)F)nn2-c2ccc(S(N)(=O)=O)cc2)cc1 [Celecoxib] | 111% | 2.11%

Row | SMILES | normalized SmoIP GFP fluorescence [1] | normalized SmoIP GFP fluorescence [2]
47 | O=C(Nc1cccc(Cl)c1)Nc1ncc(CCNc2ncnc3ccsc23)s1 | 127% | 11%
48 | O=S(=O)(NCCNC/C=C/c1ccc(Br)cc1)c1cccc2cnccc12 [H-89-dihydrochloride] | 105% | 5.45%
49 | CCOC(=O)c1ccc(OC(=O)CCCCCNC(=N)N)cc1 [gabexate-mesylate] | 120% | -12.6%
50 | Cc1ccc(C(=O)Cn2c3c(sc2=N)CCCC3)cc1 [pifithrin-alpha] | 98.6% | -1%
51 | O=C(COc1cccc2c(=O)[nH]ccc12)c1ccccc1 | 139% | 0.334%
52 | Cc1ccc(NCCCc2ccccc2)c(N)c1 | 224% | 40.1%
53 | OCCOCCN1CCN(C2=Nc3ccccc3Sc3ccccc32)CC1 [Quetiapine-fumarate(Seroquel)] | 106% | -9.58%
54 | COc1ccc(-n2nc(C(N)=O)c3c2C(=O)N(c2ccc(N4CCCCC4=O)cc2)CC3)cc1 | 102% | -1.56%
55 | N=C(N)NC(=N)NCCc1ccccc1 [Phenformin-hydrochloride] | 151% | -9.04%
56 | COc1ccc(CNc2nc(N3CCC[C@H]3CO)ncc2C(=O)NCc2ncccn2)cc1Cl [avanafil] | 106% | -2.31%
57 | NC1(c2ccc(-c3nc4ccn5c(=O)[nH]nc5c4cc3-c3ccccc3)cc2)CCC1 | 102% | 16.8%
58 | Oc1c2ccccc2c2c3c(cccc13)N=N2 | 121% | 66%
59 | CCc1ccc(/C=C2/SC(=S)NC2=O)cc1 | 105% | -1.63%
60 | CCCCN(Cc1ccc(C(=O)NO)cc1)C(=O)Nc1ccccc1 [nexturastat-a] | 105% | 6.74%
61 | N#CCNC(=O)c1ccc(-c2ccnc(Nc3ccc(N4CCOCC4)cc3)n2)cc1 | 208% | 53.3%
62 | COc1ccc2c(Oc3ccc(NC(=O)c4c(C)n(CC(C)(C)O)n(-c5ccccc5)c4=O)nc3)ccnc2c1 | 158% | -1.11%
63 | CNC(=O)c1cccc(-c2ccc3c(N4CCOC[C@@H]4C)nc(N4CCOC[C@@H]4C)nc3n2)c1 | 65.7% | -4.47%
64 | CC(=O)N[C@@H](CS)C(=O)O [Acetylcysteine] | 111% | 1.57%
65 | O=c1n(CCCN2CCN(c3cccc(Cl)c3)CC2)nc2ccccn12 [trazodone-hydrochloride-desyrel] | 172% | -8.23%
66 | CN(C)C(=O)c1cc2cnc(Nc3ccc(N4CCNCC4)cn3)nc2n1C1CCCC1 | 98.3% | -0.265%
67 | CCCCc1nc2cc(/C=C/C(=O)NO)ccc2n1CCN(CC)CC | 208% | 34.2%
68 | CC1CCc2cc(F)cc3c(=O)c(C(=O)O)cn1c23 (stereo unspecified) [flumequine] | 106% | -3.79%

From the supplement of paper PMC5662767
